# PI5P4Ka inh = blocks human PI5P4K alpha kinase activity | P48426 | PI5P4Kalpha enzyme, ADP-Glo luminescence, 60 min; hits give low values | max response, % | 330,000 compounds, 1.2% hits; active = max response of -50% or lower; inconclusive = between -30% and -50%; inactive = -30% or higher; also: value at the top dose of about 77 µM; % is scaled to controls: 0 for no effect and ±100 for the full control effect
#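 Reactions run in 0.038 M HEPES pH 7.4, 0.28 mM EGTA, 0.1% CHAPS and 5% DMSO, with PI5P4Kalpha, substrate, compound and 5 microM ATP final, one hour at room temperature. Readout is ADP-Glo luminescence.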
# POLI inh = blocks human DNA polymerase iota activity | Q9UNA4 | Pol iota fluorescent replication assay, 10 min | Potency, µM (highest dose often 115 µM), inactives show at the top dose activity, negative = inhibition, usual class: inhibitors | 390,000 compounds, 1% hits; also: potency is read from the fitted curve at half-maximal effect
#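 Fluorescent replication assay read twice, at 0 min and 10 min after adding 50 nM (final) substrate. Enzyme (10 nM) and compounds were first incubated 15 min at room temperature; enzyme-free buffer wells were negative controls.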
# Pol kappa inh = blocks human DNA polymerase kappa activity | Q9UBT6 | purified Pol kappa, fluorescent DNA synthesis assay, 10 min | Potency, µM (top dose mostly 107 µM), without a hit: at the top dose activity, negative = inhibition, most hits filed as inhibitors | 400,000 compounds, 0.53% hits | AID 588579; also: potency is read from the fitted curve at half-maximal effect; % is scaled to controls: 0 for no effect and ±100 for the full control effect
#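 Readout: fluorescence, taken kinetically at 0 and 10 min. Conditions: 10 nM Pol kappa, 15 min RT compound preincubation, 50 nM substrate final. Controls: enzyme-free buffer wells.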
# POLH inh = inhibitors of human DNA polymerase eta; Potency, µM (series often up to 114 µM), for inactives: top-dose activity change, negative = inhibition, usual class: inhibitors; recombinant Pol eta, fluorescent DNA replication assay; 390,000 compounds, 1.2% hits; Q9Y253; also: potency is read from the fitted curve at half-maximal effect; % is scaled to controls: 0 for no effect and ±100 for the full control effect
# Target sequence (Q9Y253 whole entry, looked up): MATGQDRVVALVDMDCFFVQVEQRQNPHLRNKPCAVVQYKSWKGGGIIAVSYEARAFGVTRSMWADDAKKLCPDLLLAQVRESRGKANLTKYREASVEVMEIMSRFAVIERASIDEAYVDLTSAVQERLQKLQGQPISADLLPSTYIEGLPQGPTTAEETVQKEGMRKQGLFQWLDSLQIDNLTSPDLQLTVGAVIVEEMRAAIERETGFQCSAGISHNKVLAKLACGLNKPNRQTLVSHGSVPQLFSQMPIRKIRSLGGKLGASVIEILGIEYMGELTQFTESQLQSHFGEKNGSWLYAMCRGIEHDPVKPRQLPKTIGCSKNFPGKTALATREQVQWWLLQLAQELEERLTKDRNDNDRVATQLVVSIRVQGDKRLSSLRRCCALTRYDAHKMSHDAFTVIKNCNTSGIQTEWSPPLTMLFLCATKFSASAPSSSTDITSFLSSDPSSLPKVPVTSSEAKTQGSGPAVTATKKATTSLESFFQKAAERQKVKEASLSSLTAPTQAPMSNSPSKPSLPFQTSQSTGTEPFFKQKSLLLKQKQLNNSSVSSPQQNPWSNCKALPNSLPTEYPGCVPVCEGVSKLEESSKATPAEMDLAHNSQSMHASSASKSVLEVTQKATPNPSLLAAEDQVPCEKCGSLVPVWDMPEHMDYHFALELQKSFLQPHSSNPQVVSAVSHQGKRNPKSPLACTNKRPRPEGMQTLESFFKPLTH
#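 Pol eta at 10 nM preincubated with compounds 15 min at room temperature; reaction started with fluorescent substrate (50 nM final) and read kinetically at 0 and 10 min.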
# WRN inhibitor = WRN helicase (human) inhibition. Potency, µM (titrated, usually from 114 µM), without a hit: at the highest dose activity change, negative = inhibition, usual class: inhibitors. AID 651768. WRN helicase unwinding, fluorescent forked duplex, kinetic. Q14191. 360,000 compounds, 0.46% hits; also: potency is read from the fitted curve at half-maximal effect; % is scaled to controls: 0 for no effect and ±100 for the full control effect; nearly all actives have a fitted effect of over 55% in size
#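 WRN at 20 nM final was preincubated with compound for 15 min at room temperature; reaction started with 100 nM forked duplex oligonucleotide carrying fluorophore and quencher plus 2 mM ATP (final). Unwinding followed kinetically by red fluorescence (ex 525/em 598 nm).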
# Pol beta inh = DNA polymerase beta (human) inhibition. P06746. Pol beta primer extension/strand displacement, fluorescence kinetic. Potency, µM (titrated, usually from 114 µM), for inactives: top-dose activity change, negative = inhibition, actives largely listed as inhibitors. 340,000 compounds, 1.3% hits; also: potency is read from the fitted curve at half-maximal effect; % is scaled to controls: 0 for no effect and ±100 for the full control effect
#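 Human Pol beta at 10 nM; strand-displacement substrate 50 nM final. Compound exposure 15 min at room temperature before start, reaction 10 min at room temperature.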
# An asterisk follows results filed as active; i = inactive; u = inconclusive; x = no result given; ! = a repeat was not active; [ ] = remark or other dose. Rows were chosen to be rich in hits. Some 2.8% of all compounds tested hit in one or more screens of this group. Unless noted, calls follow the shape of the dose curve; as a rule, active = well fitted curve in the direction sought with a large enough effect; inconclusive = small, poorly fitted or top-dose-only effect, or another doubt; inactive = no such curve, though single readings can be large; an effect the other way counts as inactive or inconclusive.
SMILES,PI5P4Ka inh,POLI inh,Pol kappa inh,POLH inh,WRN inhibitor,Pol beta inh
CCOc1ccc2nc3cc(N)ccc3c(N)c2c1,x,x,22.4µM*,x,x,x
C#CCOCCOCCOCCNc1nc(N2CCN(C(=O)CCCCCCCCCCNC(=O)[C@@H](CCSC)n3cc(CCO)nn3)CC2)nc(N2CCN(C(=O)CCCCCCCCCCNC(=O)[C@H](CCCN=C(N)N)n3cc(C[C@@H](C)CC)nn3)CC2)n1,-79.4*,u,-18.8%,79.4µM*,50.1µM*,x
NC(=O)C[C@@H]1NC(=O)[C@H](CCC(=O)O)NC(=O)c2cc([N+](=O)[O-])cc(I)c2OCC[C@@H](C(N)=O)NC1=O,-7.3,-14.0%,u,35.5µM*,-14.9%,-21.2%
COC(=O)c1ccc(OC)c(Cn2c(=O)n(C)c(=O)c3ccccc32)c1,-3.0,60.5%,3.1%,-0.2%,-0.6%,1.9%
CN(CC(=O)Nc1ccc(F)c(F)c1F)C(=O)/C=C/c1ccco1,-4.2,50.1µM*,-38.3%,u,-16.2%,x
COC(=O)CCNC(=O)Cc1ccc(S(=O)(=O)N2CCCCC2)s1,u,u,-17.6%,79.4µM*,-0.7%[11.6 µM],x
COC(=O)C(C)Sc1ncnc2c1c(-c1ccccc1)cn2-c1ccc(F)cc1 (stereo not drawn),x,6.2%,2.1%,-13.4%,x,5.7%
CCCCN(C)C(=O)c1cc2cc3ccc(OC)cc3nc2s1,-10.6,-7.1%,-10.0%,-9.1%,-3.5%,-1.5%
Cc1ccc(CN2C(=O)c3ccccc3CC2(C)C(=O)NC2CCCCC2)cc1 (stereo not drawn),x,u,-9.0%,x,x,31.4%
CC(=O)c1cccc(NC(=O)CSc2ccc(-c3ccc4c(c3)OCO4)nn2)c1,-6.4,-0.8%,-2.0%,3.4%,-1.7%,-1.7%
Cc1nnc(N/N=C/c2ccco2)n1N,2.0,10µM*,-7.4%,-14.8%,-10.0%,30.3%
CSc1nc(-c2cccs2)c(C#N)c(=O)[nH]1,u,42.1%,1.9%,-11.5%,-25.8%,-0.6%
CCc1ccccc1NC(=O)CCS(=O)(=O)c1ccc(Br)cc1,-1.7,0.1%,-18.1%,-17.8%,-8.9%,35.5µM*
COc1ccc(-c2nc3c(c(SCC(=O)Nc4cccc(O)c4)n2)Cc2c(CO)cnc(C)c2O3)cc1,u,6.31µM*,79.4µM*!,20µM*,-2.8%[11.6 µM],1.58µM*!
C[N+]1=C(/C=C/Nc2ccccc2Cl)C(C)(C)c2ccccc21,1.3,-0.9%,1.7%,u,-31.4%[57.1 µM],27.0%
NC(=O)C1(N2CCCCC2)CCN(C(=O)Nc2ccc(F)cc2)CC1,x,-12.3%,1.3%,3.1%,x,55.8%
COCCCNc1ncnc2sc3c(c12)CCC(C)C3 (stereo not drawn),2.6,4.3%,-5.1%,-12.6%,-1.2%,1.1%
Cc1cc(Cl)ccc1NS(=O)(=O)c1cc2[nH]c(=O)c(=O)[nH]c2cc1C,x,16.4%,-8.9%,-8.4%,x,39.2%
CCCc1ccc(C(=O)NNC(=O)c2ccc(Br)cc2)cc1,-8.4,u,-21.3%,u,-11.9%,44.7µM*
CN1/C(=C\C=C(C#N)C#N)C(C)(C)c2ccccc21,0.1,-0.1%,0.8%,u,-9.0%,-12.6%
O=[N+]([O-])c1ccccc1SNc1ccccc1,3.0,x,x,-9.8%,1.3%,x
CC(=O)Oc1cccc2c1C(=O)c1c(OC(C)=O)cc(C(=O)O)cc1C2=O,-76.3*,i,23.8%,63.3%,77.5%,14.5%
N#Cc1c(-c2cccs2)nc(SCC(=O)c2cccs2)[nH]c1=O,-70.2*,u,-26.0%,u,u,0.8%
CN(Cc1ccccc1F)Cc1cc(=O)oc2cc(O)c(Cl)cc12,-63.4*,u,-12.1%,-12.9%,-9.8%,-23.6%
CC(C)N(C)c1ncnc2c1ncn2[C@H]1CN(Cc2cccs2)C[C@@H](CO)O1,-2.0,x,x,x,16.0%,x
SMILES,PI5P4Ka inh,POLI inh,Pol kappa inh,POLH inh,WRN inhibitor,Pol beta inh
O=C(Nc1ccc(Br)cn1)c1coc(=O)c(Br)c1,u,39.8µM*,u,44.7µM*,-23.5%,u
COc1ccc(CNC(=O)c2oc3c(c2C)-c2nn(Cc4ccccc4Cl)cc2CC3)cc1,x,-11.8%,-20.7%,-15.0%,x,u
Cc1cc(NS(=O)(=O)c2ccc(NC(=O)C(F)(F)F)cc2)nc(C)n1,-2.1,23.6%,-6.2%,3.2%,13.5%,56.2µM*
COCCCN1C(=O)C(CC(=O)NCc2ccco2)CC(C(=O)N(C(C)C)C(C)C)=C1C (stereo not drawn),2.4,x,x,x,-8.9%,x
Cn1cc(Br)c(C(=O)N/N=C/c2cc3ccccc3nc2Cl)n1,0.8,29.7%,18.6%,-6.6%,5.3%,4.3%
Cc1ccn2c(=O)nc(SCC(=O)N3CCN(c4ccccc4)CC3)nc2c1,u,50.1µM*,-13.9%,20µM*,-0.8%[11.6 µM],x
O=C(NCC1CCCO1)c1ccc(Cl)c(NS(=O)(=O)c2ccc(F)cc2)c1 (stereo not drawn),-7.0,x,x,-20.2%,5.1%,x
Cc1ccc2nc(NCc3ccco3)c(C=NCc3ccco3)c(=O)n2c1,x,1.2%,-14.2%,-5.6%,-12.9%,28.2µM*
Cc1ccc(OCC(=O)c2cc(C)n(Cc3cccs3)c2C)c([N+](=O)[O-])n1,-4.7,94.7%,-23.2%,-12.8%,3.6%,u
COc1ccc(CCNc2nc3c(-c4cccc(C)c4)nnn3c3ccccc23)cc1OC,x,u,-17.4%,-12.7%,x,-4.3%
CCCCC[C@H]1CN(Cc2ccccc2)C(=O)[C@@H]1CC(=O)NCc1ccc(OC)cc1,-3.3,0.9%,-4.6%,u,4.0%,-1.0%
COc1ccc2nc(C)cc(SCC(=O)NNC(=O)COc3cccc4ccccc34)c2c1,0.7,u,-21.6%,u,-13.2%,12.6µM*
O=C(CCCCn1c(=O)c2ccccc2n(Cc2cccc(F)c2)c1=O)NCCc1ccccc1,x,-7.0%,-12.3%,-4.3%,x,3.7%
COc1ccc(S(=O)(=O)N2CN(Cc3ccco3)c3nc4ccccc4nc32)cc1,x,u,-9.5%,79.4µM*,56.2µM*,-10.5%
O=C(O)c1ccc(CSc2nc(-c3ccccc3)cc(C(F)(F)F)n2)cc1,17.5,17.5%,-0.6%,-9.3%,u,-3.1%
Cc1cccc(C)c1NC(=O)/C(C#N)=C/c1ccc(-c2ccc(C(=O)O)cc2)o1,u,-8.5%,u,50.1µM*,-20.0%,u
O=C(O)/C(=C\c1cccc([N+](=O)[O-])c1)c1ccc(S(=O)(=O)N2CCCCC2)s1,-14.2,u,-34.5%,u,-15.3%,25.1µM*
